# Measured values as given in PMC8384837, “Expanding the binding specificity for RNA recognition by a PUF domain”.
# Target: PUM1 PUF domain R3-RVK (Homo sapiens, UniProt Q14671 828-1176, C935R;R936V;Q939K)
# Assay: yeast three-hybrid, YBZ-1, SC-Leu-His + 0.5 mM 3-AT, 4 days
# Details: tags: N-Gal4 AD-HA kept; label: inside an RPR1-promoter hybrid RNA with tandem MS2 sites; ssRNA
# How it was run: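 The interaction score is the logarithmic change in variant frequency from input to selection. It uses log2, with a pseudocount of 1 for absent variants, and frequencies came from PCR-amplified, Illumina-sequenced repeat regions. The libraries were Pumilio-1 PUF domains randomized at the three base-contacting residues per repeat, co-expressed with matching RNA elements in strain YBZ-1 (LexA–MS2 coat fusion, HIS3 reporter). Plating lasted four days on SC-Leu (input) or SC-Leu-His + 0.5 mM 3-AT (selection).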
# Chain of PUM1 PUF domain R3-RVK (Q14671 828-1176 C935R/R936V/Q939K): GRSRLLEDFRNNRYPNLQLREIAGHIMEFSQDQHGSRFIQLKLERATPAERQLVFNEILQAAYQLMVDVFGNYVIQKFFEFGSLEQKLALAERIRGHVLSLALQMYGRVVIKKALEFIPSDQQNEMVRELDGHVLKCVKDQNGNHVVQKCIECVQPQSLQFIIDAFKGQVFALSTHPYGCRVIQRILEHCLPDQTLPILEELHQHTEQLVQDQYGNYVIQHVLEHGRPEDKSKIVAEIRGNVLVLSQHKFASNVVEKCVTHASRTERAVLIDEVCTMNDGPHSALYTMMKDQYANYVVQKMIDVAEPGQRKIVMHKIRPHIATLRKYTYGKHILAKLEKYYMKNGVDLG
row,Sequence,binding signal
1,GGCUAGAACUAGUGGAUCCCCCGGCGCCCGGCGGCUCGAGCCCGGGUAAGUGUAAUUAGUCUGCAUGCCGCCGGGCGCCAUGCCUGCAGGUCGACUCUAGAAAACAUG,5.35 log2 enrichment (interaction score)
2,GGCUAGAACUAGUGGAUCCCCCGGCGCCCGGCGGCUCGAGCCCGGGUAAGUGUAAAUAGUCUGCAUGCCGCCGGGCGCCAUGCCUGCAGGUCGACUCUAGAAAACAUG,2.2 log2 enrichment (interaction score)
3,GGCUAGAACUAGUGGAUCCCCCGGCGCCCGGCGGCUCGAGCCCGGGUAAGUGUAAGUAGUCUGCAUGCCGCCGGGCGCCAUGCCUGCAGGUCGACUCUAGAAAACAUG,2.53 log2 enrichment (interaction score)
